# A selection: hits, their analogues and other compounds. The true share with any hit is near 4.9%.
# PP5 primary: inhibitors of human protein phosphatase 5 (PP5); 320,000 compounds, 0.18% hits; P53041; inhibition, % at 6.7 µM; purified PP5c, OMFP substrate fluorescence;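 active = inhibition above the campaign's mean inhibition across all tested compounds plus 3 SD, cut at about 9.5% in these data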;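 also: 0% = DMSO only and 100% = 100 µM cantharidin control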
# Mdm2 MdmX PPI: inhibitors of human Mdm2/MdmX interaction; O15151+Q00987; SaOS-2 split-luciferase Mdm2/MdmX complementation, luminescence; inhibition, % at 8 µM; 330,000 compounds, 3% hits; AID 485346;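 active = inhibition of at least 50% at 8 µM in the primary screen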
# PP1 inh: counter-screen for PP5 inhibitors: inhibitors of human PP1-alpha. P62136. purified PP1alpha, OMFP fluorescence. inhibition, % at 6.7 µM. 320,000 compounds, 0.9% hits;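 active = inhibition above the mean inhibition of all tested compounds plus 3 SD, computed separately for each screening campaign, cut at about 15% in these data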
# Beta apoptosis: blocks beta cell apoptosis. INS-1E cytokine-induced death, ATP luminescence, 48 h; percent of positive-control rescue, neutral wells zero. AID 435005. 300,000 compounds, 0.8% hits. protection from apoptosis, % (concentration not given with the values);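 active = Every replicate reaches about 75%, or at least half do and their mean reaches it too, limit read from the data; inconclusive = At least half of replicates reach the limit but their mean does not; inactive = Under half of replicates reach the limit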;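 also: 0% = cytokine-treated negative control wells and 100% = positive control rescue; higher means more ATP so stronger rescue from cytokine killing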
# Calb FLC: C. albicans growth modulation with fluconazole; growth inhibition, % (test concentration not listed); 300,000 compounds, 0.57% hits; C. albicans CaCi-2 (fluconazole-resistant clinical isolate) + fluconazole, Alamar Blue growth, 48 h; AID 1979;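 active = growth inhibition above about 58% in most replicates, limit read from the data, passing the limit was not always enough; inconclusive = exactly half the replicates above a set limit; inactive = most replicates below a set limit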;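 also: all wells also contain fluconazole at 8 µg/ml as a sub-toxic cotreatment; 0% = median of DMSO wells and 100% = median of geldanamycin control wells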
# CSC inhib: blocks cancer stem cells; inhibition, % at 7.5 µM; cancer stem cell-like cells viability, luminescence; AID 2717; 300,000 compounds, 1.1% hits; in the data active = inhibition above about 75%; inconclusive = no clear call, values can overlap the other calls; tested in HMLE shEcad cells
# Mdm2-MdmX conf: human Mdm2/MdmX binding inhibition, confirmed; AID 489028; shares compounds with Mdm2 MdmX PPI; 10,000 compounds, 55% hits; inhibition, % at 8 µM; luminescent assay; in the data active = inhibition above about 40%
# FLuc counter: full-length luciferase inhibition in Mdm2/MdmX counter-screen. 6,200 compounds, 77% hits. shares compounds with Mdm2 MdmX PPI. SaOS-2 full-length luciferase counterscreen, luminescence. inhibition, % at 8 µM;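 active = mean inhibition at 8 µM reaching about 37%, which flags the compound as non-specific, limit read from the data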;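 also: p53-null SaOS-2 cells with luciferase driven by a doxycycline-inducible promoter; compound on cells about two nights before reading with doxycycline added after day one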
# The depositor's hits bear a star; ? = inconclusive; . = not tested or not shown.
SMILES,PP5 primary,Mdm2 MdmX PPI,PP1 inh,Beta apoptosis,Calb FLC,CSC inhib,Mdm2-MdmX conf,others
COc1ccc(C)cc1Nc1n[n+](-c2ccccc2)c(-c2c(OC)ccc3ccccc23)s1,0,92*,11,124*,.,87*,62*,FLuc counter=29
CCCCCCn1c(=O)[nH]c2c(c1=O)CCC2,-3,30,-3,3,1,-10,.,
O=C(N/N=C/c1cc([N+](=O)[O-])ccc1O)c1cccc(NC(=O)c2cccc(Cl)c2)c1,1,51*,0,81*,-7,14,50*,FLuc counter=41*
Cc1nn(-c2ccccc2)c(C)c1/C=N/NC(=O)c1cc(-c2cccc3ccccc23)n[nH]1,5,46,10,8,29,60,.,
O=C(CN(Cc1ccccc1)C(=O)CCC(=O)Nc1nccs1)NCc1ccc(F)cc1,2,-2,0,3,0,-8,.,
O=C1C=C(Nc2cccc3cccnc23)c2ccccc2C1=O,2,63*,0,-6,101*,58,57*,FLuc counter=70*
CCOC(=O)N1CCC(N2C(=O)c3ccc(C(=O)Nc4ccc(OC)cc4)cc3C2=O)CC1,2,-17,3,-1,-2,-18,.,
Cc1ccc(-n2nc(C)c(NC(=O)CCl)c2C)cc1,2,85*,0,5,-14,6,43*,FLuc counter=71*
CC(C)N1CCc2c(sc(NC(=O)c3ccc([N+](=O)[O-])o3)c2C(N)=O)C1,3,89*,-1,71,-1,-7,94*,FLuc counter=19
O=C(NC1CC2CCCC(C1)N2C(=S)NCCc1ccccc1)C1CC1 (stereo not drawn),1,0,-3,7,1,-9,.,
COc1cc(NC(=O)C2=C(N3CCOCC3)/C(=C\c3ccc(N(C)C)cc3)CCC2)cc(OC)c1OC,3,60*,0,17,-1,87*,47*,FLuc counter=87*
Cc1cccc2sc(NNC(=O)c3ccc(S(=O)(=O)N4CCc5ccccc5C4)cc3)nc12,2,83*,16*,92*,-1,103*,82*,FLuc counter=76*
CC(C)Oc1ccccc1C1CC(=O)Nc2cc3c(cc21)OCO3 (stereo not drawn),6,70*,1,34,-2,54,61*,FLuc counter=84*
CCc1nnc(NC(=O)c2nc(S(=O)(=O)Cc3ccc(C)cc3)ncc2Cl)s1,1,95*,-1,.,0,.,80*,FLuc counter=52*
O=C(c1cc(Cl)ccc1O)N1CCN(S(=O)(=O)c2cccs2)CC1,-2,-17,-4,0,6,-14,.,
COCCNC(=O)COc1cccc2c1OC(C)(C)C2,-1,6,-4,-4,0,-14,.,
CCNC(=S)N/N=C/c1sccc1C,-2,1,-3,0,5,-4,.,
CN1CCN(c2ccccc2NC(=O)c2ccc(N3CCCCC3)c([N+](=O)[O-])c2)CC1,1,-3,1,-1,-9,.,.,
COc1cc2cc(CN(CCc3ccccc3C)C(=S)NCCCN3CCOCC3)c(=O)[nH]c2cc1OC,2,52*,1,0,-5,2,20,
COc1ccc(C2=NN(C(=O)COc3ncnc4ccccc34)C(c3ccco3)C2)cc1 (stereo not drawn),2,35,-4,0,-20,-1,.,
CCCn1c(SCC(=O)N2CCCC(C)C2)nnc1-c1ccccn1 (stereo not drawn),-1,15,-2,-12,-16,-9,.,
COc1cc(/C=N/n2cnc3scc(-c4cccs4)c3c2=O)cc(OC)c1OC,-1,61*,2,8,-10,55,36,
CCOc1cc(CNc2ccc(Br)cc2)cc(Br)c1OCC(=O)NC(C)(C)C,2,56*,0,19,19,?,24,
CCn1c2ccccc2c2cc(/C=N/NC(=O)c3ccc(O)cc3)ccc21,2,-4,3,9,7,6,.,
CCOc1ccc(NCc2cc3c(C(C)(C)C)nn(-c4ccccc4)c3[nH]c2=O)cc1,3,96*,4,-16,-13,21,23,FLuc counter=91*
SMILES,PP5 primary,Mdm2 MdmX PPI,PP1 inh,Beta apoptosis,Calb FLC,CSC inhib,Mdm2-MdmX conf,others
CC[N+]1=C(C)C(C)(C)c2cc(C)ccc21,1,81*,1,101*,-2,?,62*,FLuc counter=28
COc1ccccc1Nc1nc(NCCO)c2ccccc2n1,.,-12,.,.,-3,.,.,
COc1ccccc1N1CCN(C(=O)c2oc3ccc(Br)cc3c2C)CC1,0,57*,-3,3,-2,57,58*,FLuc counter=54*
COc1ccc(/C=C/c2c([N+](=O)[O-])c(=O)n(C)c(=O)n2C)cc1OC,1,14,-5,-8,-1,-16,.,
CCCCCC(=O)Nc1cc(S(=O)(=O)N2CCOCC2)ccc1N1CCCCC1,0,23,-1,-2,10,-7,.,
Cc1ccc(C)c(OCCC(=O)NCCc2ccc(S(N)(=O)=O)cc2)c1,-3,16,0,-1,16,-10,.,
COc1ccc(N(C(=O)Cn2nnc3ccccc32)C(C(=O)NCc2ccco2)c2ccncc2)cc1 (stereo not drawn),1,-1,-1,-12,-9,.,.,
O=C(Oc1c(-c2ccccc2)c(=O)n2c3c(cccc13)CC2)c1ccco1,1,54*,-1,-4,4,-2,12,
C=CC[n+]1c(-c2ccc(C)cc2)csc1Nc1c(C)n(C)n(-c2ccccc2)c1=O,-1,17,1,.,-27,5,.,
COC(=O)c1cc2c(C)[nH]c(C)c2cc(C(=O)OC)c1=O,1,16,-4,-5,-3,8,.,
CN(C)CCNC(=O)/C(=C/c1ccc(-c2cccc(Cl)c2)o1)NC(=O)c1ccccc1,2,91*,-2,16,-12,3,61*,FLuc counter=45*
CN(C)CCCn1cnc2c(c1=N)C(c1ccccc1)c1ccc3ccccc3c1O2 (stereo not drawn),2,100*,0,98*,9,104*,100*,FLuc counter=52*
Cc1c(Cl)cccc1NC(=S)N(Cc1cccnc1)Cc1ccccc1Cl,3,12,3,-3,-5,-6,.,
Cc1ccc(/C=C2/Sc3ccc(C(=O)NCc4ccccn4)cc3NC2=O)cc1,3,70*,3,1,-2,-9,32,
COc1ccc(NC(C)C(=O)Nc2cc(C(F)(F)F)ccc2N2CCOCC2)c(OC)c1 (stereo not drawn),0,57*,0,-4,?,11,21,
Cc1ccc(NC(=O)CSc2nnc(C)n2C2CC2)cc1S(=O)(=O)N1CCOCC1,0,1,-2,-5,.,.,.,
Cc1ccc(/C(N)=N/OC(=O)N2CCOCC2)cc1,3,95*,0,.,1,.,51*,FLuc counter=126*
CC(C)CN(C(=O)COC(=O)c1nc(Cl)ccc1Cl)c1c(N)n(Cc2ccccc2)c(=O)[nH]c1=O,1,29,-3,-2,-10,-1,.,
Cc1ccc(NC(=O)c2cc(C)n(-c3ccccc3)c2C)cc1,4,77*,2,6,15,16,84*,FLuc counter=41*
